Where a chain is given by its changes, count along the chain named. The full ranking holds about 24,000 sequences; the median of “enrichment r” is about 0.99, and the highest 2% start at about 3.7. Only a selection was taken, and the highest values are over-represented in it overall.
T1: UNK ZnF1-3 (human, UniProt Q9C0B0 31-174)
T1 sequence: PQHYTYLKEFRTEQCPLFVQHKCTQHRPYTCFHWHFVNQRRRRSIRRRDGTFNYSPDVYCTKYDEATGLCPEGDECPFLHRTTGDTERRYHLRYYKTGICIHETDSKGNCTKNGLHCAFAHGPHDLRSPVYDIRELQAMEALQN

B1: chr6:83878822:83878823:+_ENSMUSG00000030016_ENSMUST00000032088|mus_hu|FALSE|FALSE (ssRNA)
RNA: GGGAGUUCUACAGUCCGACGAUCCUCCUCGAGGAUUAAACCUGGGUCUCGACAUGGCUAUUUUCAAGAAAGCCUGAUUUAAUAAAGUAUAAGGUGGUGUUGAACCAUGUGAGGCAACGGCAUUCAGCUGCUGAAGCGCCAACUCAACAGAGGAUUGAGCAUCA
B2: chr12:67691335:67691336:+_ENSG00000111530_ENST00000540319|hu_mus|motif|central (ssRNA)
RNA: GGGAGUUCUACAGUCCGACGAUCCAUGGAGUCAUUUUUGGACAACUCUGACAACAGAUGUUCAAUAAGGUCUACAAAAACGGUAUUUCCGCAGCUCAUAACUAGGUGGCCAAGAGCAAUAAUUGUUCUUUUCCUCACUGCAAGCAACAGAGGAUUGAGCAUCA
B3: chr15:75216061:75216062:-_ENSG00000178741_ENST00000564811|perfect_dup|motif|central (ssRNA)
RNA: GGGAGUUCUACAGUCCGACGAUCUUUGUCAAGGCCCAGUUCCUCCGGAGUGGAGAUUCCCAGUUCAUUUAAAGUUGGUCGGAGUUCCUGGAUGACAUAGGGGUAGAUUUCCUUAUGAGGUCCUGCUUUGUCCUUAACAACCUCCAACAGAGGAUUGAGCAUCA
B4: chr12:16048344:16048345:+_ENSG00000023734_ENST00000419869|hu_hu|hu_hu_hu_mus_True|18_78 (ssRNA)
RNA: GGGAGUUCUACAGUCCGACGAUCAGAUCGUCCAUAAGUAAUAACCAAAAUCUCUCCCUCAGGAAUAUACUCCAUGCUGCUAACAGACAUAUUAAAAUUCAGAGAUUUCACUUCUGUCAUAGUAGCAUGAUCCCAGAGCCGAACCAACAGAGGAUUGAGCAUCA
B5: chr12:42180722:42180723:-_ENSMUSG00000036295_ENSMUST00000043884|mus_hu|mus_mus_mus_hu_True|58_108 (ssRNA)
RNA: GGGAGUUCUACAGUCCGACGAUCCUGUAGGAGCAGAAUCUGUGUGUUAGCUGGCAAUCUGGCUGGGAAAGUUAAAAGCCCUAAAUCAUUACAAUCCACUGUAGAUGCUUCCAUAUAAAUGGAUCUGGGUGUAAACCAAGGCCUCAACAGAGGAUUGAGCAUCA
B6: chr16:94690093:94690094:+_ENSMUSG00000040785_ENSMUST00000117648|mus_mus|motif|central (ssRNA)
RNA: GGGAGUUCUACAGUCCGACGAUCUGGGACUCCUGUGAGCAGACAGCAUCUUCCCAGGGUAAAAAAAAAAAAUAGCCAAUACGGAUUUAAAAAGUAUUUUAUAAUUGAUUACCAAAAUGUAGAUUAAUUGAAUCAUAAGCACUUCAACAGAGGAUUGAGCAUCA
B7: chrX:98838459:98838460:+_ENSMUSG00000034160_ENSMUST00000044475|mus_mus|FALSE|FALSE (ssRNA)
RNA: GGGAGUUCUACAGUCCGACGAUCUCCCAAAUUCGAAUAGGCUUCUGCUAGAAGGGGAUUCUGUUUAAUUGCCAAGGUGCUAAAAUGAGCAGAUCUGUCCAGCCUUCGACACUGGAAGUGUAUAGAUGAAAGUAAUAAAAGAACCAACAGAGGAUUGAGCAUCA
B8: 109710003_109710123_2987_3pUTR_ENSMUSG00000031924_ENSMUST00000034400|mouse|control|control (ssRNA)
RNA: GGGAGUUCUACAGUCCGACGAUCUUCUGCCUCCCAAGUGCUGGGAUUAAAGAUUUAAAAAAAAAAAAGCAUCCUUUUUAUAUAAUAUAAAAUGACAUUACAUUAUCAGUAGUUCAAAAGAAGCCCUGGGUAUUGACGGAUUUCCAACAGAGGAUUGAGCAUCA
B9: chr12:16048344:16048345:+_ENSG00000023734_ENST00000419869|hu_hu|hu_hu_hu_mus_True|8_18 (ssRNA)
RNA: B4 RNA with C57U, G135A
B10: chr7:125984895:125984896:+_ENSMUSG00000030982_ENSMUST00000106553|mus_mus|motif|central (ssRNA)
RNA: GGGAGUUCUACAGUCCGACGAUCGUAGAAGGCAAGAGCUUAAAACCAAUCUGUAUAAAAGUAAAAAUAACAAAAACUUCGGAAUUCCAGGAAGAGUUAAUGGCAGCCAAGCAGAUCUUCCAGGAUGUGGCACUGGGACUCCCGCAACAGAGGAUUGAGCAUCA
B11: chr4:6323411:6323412:-_ENSMUSG00000028245_ENSMUST00000029910|mus_hu|FALSE|FALSE (ssRNA)
RNA: GGGAGUUCUACAGUCCGACGAUCAGAAAAAUAUUUUUAAUGUAGAAAAGAUGAAUAGCUGUAAUGAAAUACAAACCGUUCCUAUACACAGUAAACUUACUAAGAACUGCUAAUCCUUCUCCAGGUUCUUAGAAUCUGGGUACACAACAGAGGAUUGAGCAUCA
B12: chr16:94690093:94690094:+_ENSMUSG00000040785_ENSMUST00000117648|mus_mus|FALSE|FALSE (ssRNA)
RNA: B6 RNA with G82U, G83A
B13: 74654529_74654649_2250_CDS_ENSG00000113161_ENST00000287936|human|control|control (ssRNA)
RNA: GGGAGUUCUACAGUCCGACGAUCUCUGACAACCUUGGCUGGAAUGACAGCUUCACAAACAACAGAUUUUCCUCUUCCCUCUAUCCAAUUUAUAGCAGCAGGUUUCUUGUCAGUACAAUAGUUACCACUAACGGCUAGAAUCUGCAACAGAGGAUUGAGCAUCA
B14: chr22:19452774:19452775:-_ENSG00000070010_ENST00000399523|hu_hu|hu_hu_hu_mus_False|18_88 (ssRNA)
RNA: GGGAGUUCUACAGUCCGACGAUCCUUCUCAUUGUAGUUGAUAGCAAUCACAUCCCCAGUCGUCAGACAGGCGAAGUUUCUCAAUGCAUUUUCUAAUACCGCUUUAGGGUUGGUAAUGUCCAGGAAGUCUGGGCUCUGAGGCUGCAACAGAGGAUUGAGCAUCA
B15: chrX:100667754:100667755:+_ENSG00000126945_ENST00000316594|hu_hu|FALSE|FALSE (ssRNA)
RNA: GGGAGUUCUACAGUCCGACGAUCUCCGUAUCUAUGAUCAGACAUUCCUGAAAAACAGUAAUUGAGGUCUCUUCCAAAUCUAUCAGACCCAAAGCCAUAUCCAUCAUUAUAGCCACCAUAGUCAUCAUAGCCUCCAUACCCUCCCAACAGAGGAUUGAGCAUCA
B16: 31508769_31511148_1743_CDS_ENSG00000113360_ENST00000513349|human|control|control (ssRNA)
RNA: GGGAGUUCUACAGUCCGACGAUCAGGGUGGGCCUUUUUGCGUUUGAUUUCUGCAAUAACGUCAAAAACUUCAGAGUCUGAGCUGCUAGAACAGGUGCUGUCCUCAUCAGACUCACACUCGGAUUCACUGGAACUCUCUAAAUCCAACAGAGGAUUGAGCAUCA
B17: chr1:163112212:163112213:-_ENSG00000143248_ENST00000313961|hu_hu|hu_hu_hu_mus_False|48_48 (ssRNA)
RNA: GGGAGUUCUACAGUCCGACGAUCUUUUAUUAUCAGUAAGAGUGAGUUACAUACUAGGCAAAGUAUUGGAUACAAUAAUCAGGAAACAAACACAAUUGGUCCAGAAUUUAAAACUUUAUGAGCGAAGUGCUGGCACAGGACUUACAACAGAGGAUUGAGCAUCA
B18: chr3:127788656:127788657:+_ENSG00000058262_ENST00000243253|hu_hu|motif|central (ssRNA)
RNA: GGGAGUUCUACAGUCCGACGAUCCACUUUCACAGUUCUUUUUGCCAGUGCCAGGAUAAAAAGCAAAAUUUUAAAUUGGAAAAUGUCGGGCACUUUACACAGUGGAAUGAAAGAAUACGAAAUUCAAAAACAUUAUUAAAAGUCCAACAGAGGAUUGAGCAUCA
B19: chr17:65740002:65740003:+_ENSG00000130935_ENST00000581375|hu_hu|hu_hu_hu_mus_False|48_58 (ssRNA)
RNA: GGGAGUUCUACAGUCCGACGAUCAACAAAUCUUUCUUCCCUGGACGAACAGGAAGAUUCAUAUUAAAAAAAAUAUAUGUCUAUGAAGGAGAAUUGAGUGGCCACACCUUUACUCCCAGCACUUUGGGAGGUGGAUCUCUGAGUCAACAGAGGAUUGAGCAUCA
B20: 95941554_95941674_2216_3pUTR_ENSG00000164938_ENST00000448464|human|control|control (ssRNA)
RNA: GGGAGUUCUACAGUCCGACGAUCGCCAGAGUGGUUAAAGAUUUUGCCUGAAGUUAAAACAAAAAAUGAAAAGUCACUUGGACUGCAGGGAAGAAUACUUACAAUACAAGGCAAUUAAAAAAAAAAAAAGAAAAAAGUUGAGCCCAACAGAGGAUUGAGCAUCA
B21: chr3:154749246:154749247:-_ENSMUSG00000053870_ENSMUST00000066568|mus_hu|FALSE|FALSE (ssRNA)
RNA: GGGAGUUCUACAGUCCGACGAUCGCCAUUUUUAUUAUUAAAAAUAGAAUUACAGUUGAGGAGAGAAGUGCCAGUGAAUACUUAGAACUUCACUGGACCAAAAGCCUCAAAAAAGAUGGAAAAAUUCCAAAGGUAUGCUUAGAACAACAGAGGAUUGAGCAUCA
B22: chr3:127788656:127788657:+_ENSG00000058262_ENST00000243253|hu_mus|motif|central (ssRNA)
RNA: GGGAGUUCUACAGUCCGACGAUCAAUUCACUUCUACUGGUUUUUUGCCAAUGCCAGAAAAAGCAAAAUUUCAAAUUGGAAAUUUCCGGGCACUUUACACAGUGGAAUGAAAAGAUAUGAAAUUUUAAAAAAAAUUAAAAAAAACAACAGAGGAUUGAGCAUCA
B23: chr16:94664382:94664383:+_ENSMUSG00000040785_ENSMUST00000117648|mus_hu|motif|central (ssRNA)
RNA: GGGAGUUCUACAGUCCGACGAUCAAAAGCUGGUGCUGAAGAUGAAUCUGACACUGGUUUAGACUUUACAUCUGGUUUAAAUUCCCGGGCAGCUGGAUUCAGUUGUAGUUUAACUCGUACAUACUCCCCUGCUUUUGAAAUUUCCAACAGAGGAUUGAGCAUCA

What follows are binders tested against T1, UNK ZnF1-3 (assay: nsRBNS (natural sequence RNA bind-n-seq); RBNS binding buffer (assumed for nsRBNS): 25 mM Tris pH 7.5, 150 mM KCl, 3 mM MgCl2, 0.01% Triton X-100, 500 ug/ml BSA, 20 U/ml SUPERase-In, 4 C; UNK is unkempt and MSI1 is Musashi-1; names of the RNAs are library labels; protein concentration not given here; high values mean tight binding).

Binder | binding signal [enrichment R]
B1 | 1.46
B2 | 0.704
B3 | 0.656
B4 | 0.91
B5 | 1.07
B6 | 4.87
B7 | 1.64
B8 | 2.62
B9 | 0.71
B10 | 3.93
B11 | 1.02
B12 | 7.05
B13 | 1.16
B14 | 0.83
B15 | 1.11
B16 | 0.49
B17 | 1.39
B18 | 4.09
B19 | 1.64
B20 | 12.6
B21 | 2.22
B22 | 6.28
B23 | 1.16
